In PubChem BioAssay (NCATS):
Inconclusive results are not listed. The source made the active and inactive calls. Calls follow the shape of the dose curve; as a rule, active = well fitted inhibition curve with a large enough effect; inconclusive = small, poorly fitted or top-dose-only effect; inactive = flat fitted curve, though single readings scatter.

Test: P-glycoprotein substrates identified in KB-8-5-11 adenocarcinoma cell line, qHTS therapeutic library screen (AID 1346987); also: nearly all actives have a fitted effect of over 65% in size
Details: KB-8-5-11 (P-gp overexpressing) viability, CellTiter-Glo, 72 h; series mostly up to 44.5 µM; activity change, negative = cytotoxicity: at the top concentration
Summary of the method: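 Human cervical adenocarcinoma KB-8-5-11 cells, selected in colchicine to over-express P-gp and assayed without it, were exposed for 72 h to titrated compounds. An ATP-based luminescent viability signal gave AC50.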
% is scaled to controls: 0 for no effect and ±100 for the full control effect.

Compound | activity change, negative = cytotoxicity | outcome
C[C@@H]1O[C@@H](O[C@H]2[C@H](OC(=O)[C@]34CCC(C)(C)C[C@H]3C3=CCC5[C@@]6(C)C[C@@H](O)[C@@H](O)[C@@](C)(CO)C6[C@H](O)C[C@@]5(C)[C@]3(C)CC4)OC[C@H](O)[C@@H]2O)[C@H](O)[C@H](O)[C@H]1O[C@@H]1OC[C@@H](O)[C@H](O[C@H]2O[C@H](C)[C@@H](O)[C@H](O)[C@@H]2O)[C@H]1O (some centres undefined) | 2.85% [at 9.29 µM] (inactive) | 
CC(C)=C1C[C@@]2(C)C(=CC1=O)CC[C@@H](O)[C@@H]2C | -2.24% (inactive) | 
CCCSc1nc(NC2CC2c2ccc(F)c(F)c2)c2nnn(C3CC(OCCO)C(O)C3O)c2n1 (centres undefined) | 0.539% (inactive) | 
CNc1nc(C)nc(N[C@H]2CCC[C@@H](C(=O)NCc3ccc(C#N)cc3C(F)(F)F)C2)n1 | -11.7% (inactive) | 
COc1cccc(C(=O)NCCNc2nc3cc(C)cc(C)c3cc2C#N)c1 | -23.7% (inactive) | 
C=CC(C)(CC/C=C(\C)C(=O)OC[C@H]1O[C@@H](OC(C)(C=C)CC/C=C(\C)C(=O)O[C@H]2[C@H](O)[C@@H](O)[C@H](OC(C)(C=C)CC/C=C(\C)C(=O)O)O[C@@H]2CO)[C@H](O)[C@@H](O)[C@@H]1O)O[C@@H]1O[C@H](CO)[C@@H](O)[C@H](O)[C@H]1O (some centres undefined) |  | inactive [at 9.29 µM]
O=C(O)c1ccnc2cc(C(OCC3CCC(F)(F)CC3)c3ccccc3Cl)[nH]c12 (centres undefined) | 8.48% (inactive) | 
Cc1nc2ccccc2c(-c2ccc3c4c(ccnc24)CCO3)c1[C@H](OC(C)(C)C)C(=O)O | 8.79% (inactive) | 
CC[C@H]1OC(=O)[C@H](C)[C@@H](O[C@H]2C[C@@](C)(OC)[C@@H](O)[C@H](C)O2)C(C)[C@@H](O[C@@H]2O[C@H](C)C[C@H](N(C)C)[C@H]2O)[C@](C)(O)C[C@@H](C)CN(C)[C@H](C)[C@@H](O)[C@]1(C)O (some centres undefined) | 7.45% (inactive) | 
